# ChEMBL document CHEMBL4513216, “Probing the Open Global Health Chemical Diversity Library for Multistage-Active Starting Points for Next-Generation Antimalarials” (ACS Infect Dis, 2020)
# About 2,100 (3.2%) of roughly 65,000 compounds showed an effect of 50% or more. The median lay at about -52%. Only a selection was taken, and strong results are over-represented in it overall.
# Tested on: Plasmodium falciparum
# Test: Screen against P. falciparum Asexual Blood Stage (ABS), at 5uM
# Assay type: functional, Dd2
# Details: tested at 5 uM
row,Compound,INHIBITION
1,CC(O)CNCc1ccc(OCc2ccc3c(c2)OCCO3)cc1 (centres undefined),-169%
2,COCCCNC(=O)Cc1nc(-c2ccncc2)n[nH]1,-95.8%
3,Cc1ccc(CN(Cc2ccccn2)C2CC(C)(C)NC(C)(C)C2)s1,69.8%
4,CS(=O)(=O)NCCCN1CCCC1Cc1ccccc1 (centres undefined),-29%
5,O=C(c1cscn1)N1CCC2(CCN(S(=O)(=O)c3ccccc3)C2)C1 (centres undefined),-20.8%
6,Cc1nn(C)c2nc(N3CCNC(=O)C3Cc3ccccc3)sc12 (centres undefined),-81.9%
7,O=C(C1CCOCC1)N1C[C@H]2CCC[C@@]2(COCc2ccccn2)C1,-15.1%
8,c1csc(CN2CCCN(c3ccc(Cn4ccnc4)cn3)CC2)c1,-41.4%
9,CCOCC1CCN(C(=O)Nc2ccc3c(c2)CCCN3C)C1 (centres undefined),58.9%
10,CCc1ccc(C2CC(=O)Nc3cc(OC)c(NS(C)(=O)=O)cc32)o1 (centres undefined),-121%
11,Cc1ccc(-c2nnc(CN3CCCC(Cn4cncn4)C3)o2)cc1 (centres undefined),-182%
12,COc1ccccc1COCC(O)CN(C)Cc1cccc(Cl)c1 (centres undefined),-93.4%
13,O=C(O)c1ccnc(SCC(F)(F)F)c1,-13.4%
14,Cn1ccnc1C(NCc1ccc(Br)cc1)c1ccccc1 (centres undefined),52.2%
15,CC(C)c1ncc2c(n1)CN(Cc1nnc(Cc3ccccc3)o1)CC2,-45.2%
16,CCCN1CCc2nc(N3CCOCC3)nc(NC(C)C)c2C1,-33.6%
17,Cc1ccc(CCN2CCCC23Cc2ccccc2CNC3=O)cc1 (centres undefined),-15.1%

row,Compound,INHIBITION
1,Oc1cccc(-c2cc(C3CCN(Cc4cncnc4)C3)ccn2)c1 (centres undefined),-15.3%
2,Cc1nccn1-c1cccc(C2CCCN(C3CCCCC3)C2)n1 (centres undefined),44.3%
3,N[C@@H]1c2ccccc2C2(CCN(c3ncccc3C(F)(F)F)CC2)[C@H]1O,-6.42%
4,Fc1cccc(CN2CCOC3(COCCN(CC4CC4)C3)C2)c1 (centres undefined),63.4%
5,Cc1cc2cc(CNC3CCN(CC(=O)N(C)C)CC3)oc2cc1C,-159%
6,Cc1nn(C)c(C)c1NC(=O)c1cccc(CN2CC[C@H](O)C2)c1,-133%
7,CN(C)CCN(C)S(=O)(=O)Cc1ccc(Br)cc1,63.7%
8,CC(C)Nc1nc(N2CCCC2)nc2c1CN(c1ncc(F)cn1)CC2,23.3%
9,CC(=O)N1CC[C@H](c2nc3cc(C)ccc3o2)C1,-68.8%
10,Cc1cc(-c2cnc(NC3CCCC3)nc2-c2ccoc2C)on1,-65.8%
11,CN(C)CC(=O)N1CC2(CCN(C(=O)Nc3ccccc3)C2)C1,50%
12,COc1ccc(C2Nc3cc(Cl)ccc3C3=NCCN32)cc1OC (centres undefined),72.2%
13,O=C(c1occc1CN1C(=O)Cc2ccccc21)N1CCCCCC1,3.14%
14,CC(C)n1nc2c(cc1=O)CN(c1ncnc3ccccc13)CC2,-52.6%
15,CN1CCN(Cc2ccccc2CNC(=O)c2ccc(Br)cc2F)CC1,48.8%
16,COc1cc(CN2CCCC2c2cccc(F)c2)cc(OC)c1OC (centres undefined),28.2%
17,CC(=O)N1CC[C@H]2[C@H](C[C@@H](Cn3cncn3)N2c2nccs2)C1,-33.8%
